Laboratory results from the supplement of paper PMC7411054.
Counter-ions that a name gives are not always drawn.

Columns and labels:
Test in all cases: phenotypically active (imaging signature differs from DMSO and reproducible) at any of 0.3-9 uM (binary (1 = active, 0 = inactive)); higher = active
Conditions in all cases: treatment time: 24 h
[1] = system: A549-ACTB-RAB5A
Method in brief: (§1)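 Phenotypic activity depended on meeting both a deviation and a reproducibility criterion. The fifteen gene-edited A549, HepG2 and WPMY1 reporter lines were treated at 0.3, 1, 3 or 9 µM for 24 h, four wells each, then imaged live with features normalised to solvent control wells. Deviation required ≥3 of 4 wells past the 95th percentile of control Euclidean distances, and reproducibility a median replicate Pearson correlation above the 95th percentile of non-replicates.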

[2] = system: A549-CANX-COX4
Method in brief: as §1

[3] = system: A549-GM130-SQSTM1
Method in brief: as §1

[4] = system: A549-TP53BP1-CLTA
Method in brief: as §1

[5] = system: A549-TUBA1B-RELA
Method in brief: as §1

[6] = system: HepG2-ACTB-RAB5A
Method in brief: as §1

[7] = system: HepG2-CANX-COX4
Method in brief: as §1

[8] = system: HepG2-GM130-SQSTM1
Method in brief: as §1

[9] = system: HepG2-TP53BP1-CLTA
Method in brief: as §1

[10] = system: HepG2-TUBA1B-RELA
Method in brief: as §1

[11] = system: WPMY1-ACTB-RAB5A
Method in brief: as §1

[12] = system: WPMY1-CANX-COX4
Method in brief: as §1

[13] = system: WPMY1-GM130-SQSTM1
Method in brief: as §1

[14] = system: WPMY1-TP53BP1-CLTA
Method in brief: as §1

[15] = system: WPMY1-TUBA1B-RELA
Method in brief: as §1

Measured: phenotypically active

N[C@@H](C(=O)O)c1ccc(C(=O)O)c(C(=O)O)c1
inactive: [1] 0 | [2] 0 | [3] 0 | [4] 0 | [5] 0 | [6] 0 | [7] 0 | [8] 0 | [9] 0 | [10] 0 | [11] 0 | [12] 0 | [13] 0 | [14] 0 | [15] 0

COc1c2occc2cc2ccc(=O)oc12 [methoxsalen]
inactive: [1] 0 | [2] 0 | [3] 0 | [4] 0 | [5] 0 | [6] 0 | [7] 0 | [8] 0 | [9] 0 | [10] 0 | [11] 0 | [12] 0 | [13] 0 | [14] 0 | [15] 0

CC(C)(C)NC[C@H](O)COc1cccc2c1CCCC2=O [levobunolol]
inactive: [1] 0 | [2] 0 | [3] 0 | [4] 0 | [5] 0 | [6] 0 | [7] 0 | [8] 0 | [9] 0 | [10] 0 | [11] 0 | [12] 0 | [13] 0 | [14] 0 | [15] 0

OC[C@H]1NC[C@H](O)[C@@H](O)[C@@H]1O [1-Deoxynojirimycin]
inactive: [1] 0 | [2] 0 | [3] 0 | [4] 0 | [5] 0 | [6] 0 | [7] 0 | [8] 0 | [9] 0 | [10] 0 | [11] 0 | [12] 0 | [13] 0 | [14] 0 | [15] 0

CC1(COc2ccc(CC3SC(=O)NC3=O)cc2)CCCCC1 (stereo not given) [Ciglitazone]
inactive: [1] 0 | [2] 0 | [3] 0 | [4] 0 | [5] 0 | [6] 0 | [7] 0 | [8] 0 | [9] 0 | [10] 0 | [11] 0 | [12] 0 | [13] 0 | [14] 0 | [15] 0

COc1ccc(C2(CNC(=O)c3ccc(NC(=O)c4ccco4)cc3)CCOCC2)cc1
inactive: [1] 0 | [2] 0 | [3] 0 | [4] 0 | [5] 0 | [6] 0 | [7] 0 | [8] 0 | [9] 0 | [10] 0 | [11] 0 | [12] 0 | [13] 0 | [14] 0 | [15] 0

CN(C)CCc1c[nH]c2ccc(C[C@H]3COC(=O)N3)cc12 [zolmitriptan]
inactive: [1] 0 | [2] 0 | [3] 0 | [4] 0 | [5] 0 | [6] 0 | [7] 0 | [8] 0 | [9] 0 | [10] 0 | [11] 0 | [12] 0 | [13] 0 | [14] 0 | [15] 0

Nc1c2c(nc3ccccc13)CCCC2 [tacrine]
inactive: [1] 0 | [2] 0 | [3] 0 | [4] 0 | [5] 0 | [6] 0 | [7] 0 | [8] 0 | [9] 0 | [10] 0 | [11] 0 | [12] 0 | [13] 0 | [14] 0 | [15] 0

Cc1ncc([N+](=O)[O-])n1CCOC(=O)NC(Nc1ncccn1)C(Cl)(Cl)Cl (stereo not given) [Apcin]
inactive: [1] 0 | [2] 0 | [3] 0 | [4] 0 | [5] 0 | [6] 0 | [7] 0 | [8] 0 | [9] 0 | [10] 0 | [11] 0 | [12] 0 | [13] 0 | [14] 0 | [15] 0

CC(C)NCCCC1(C(N)=O)c2ccccc2-c2ccccc21 [indecainide]
inactive: [1] 0 | [2] 0 | [3] 0 | [4] 0 | [5] 0 | [6] 0 | [7] 0 | [8] 0 | [9] 0 | [10] 0 | [11] 0 | [12] 0 | [13] 0 | [14] 0 | [15] 0

NS(=O)(=O)c1cc2c(cc1Cl)NC(C(Cl)Cl)NS2(=O)=O (stereo not given) [trichlormethiazide]
inactive: [1] 0 | [2] 0 | [3] 0 | [4] 0 | [5] 0 | [6] 0 | [7] 0 | [8] 0 | [9] 0 | [10] 0 | [11] 0 | [12] 0 | [13] 0 | [14] 0 | [15] 0

O=P(O)(O)C(O)(Cn1ccnc1)P(=O)(O)O [zoledronic-acid]
inactive: [1] 0 | [2] 0 | [3] 0 | [4] 0 | [5] 0 | [6] 0 | [7] 0 | [8] 0 | [9] 0 | [10] 0 | [11] 0 | [12] 0 | [13] 0 | [14] 0 | [15] 0

CCN(CC)CCNC(=O)c1cc(Cl)c(N)cc1OC [metoclopramide]
inactive: [1] 0 | [2] 0 | [3] 0 | [4] 0 | [5] 0 | [6] 0 | [7] 0 | [8] 0 | [9] 0 | [10] 0 | [11] 0 | [12] 0 | [13] 0 | [14] 0 | [15] 0

CCCc1nc(C(C)(C)O)c(C(=O)OCc2oc(=O)oc2C)n1Cc1ccc(-c2ccccc2-c2nnn[nH]2)cc1 [olmesartan-medoxomil]
inactive: [1] 0 | [2] 0 | [3] 0 | [4] 0 | [5] 0 | [6] 0 | [7] 0 | [8] 0 | [9] 0 | [10] 0 | [11] 0 | [12] 0 | [13] 0 | [14] 0 | [15] 0

CC(C)NCC(O)c1ccc(O)c(O)c1 (stereo not given) [Isoproterenol hydrochloride]
inactive: [1] 0 | [2] 0 | [3] 0 | [4] 0 | [5] 0 | [6] 0 | [7] 0 | [8] 0 | [9] 0 | [10] 0 | [11] 0 | [12] 0 | [13] 0 | [14] 0 | [15] 0

CCC(=C(CC)c1ccc(O)cc1)c1ccc(O)cc1 (stereo in doubt) [diethylstilbestrol]
inactive: [1] 0 | [2] 0 | [3] 0 | [4] 0 | [5] 0 | [6] 0 | [7] 0 | [8] 0 | [9] 0 | [10] 0 | [11] 0 | [12] 0 | [13] 0 | [14] 0 | [15] 0

CNC[C@H](O)c1ccc(O)c(O)c1 [epinephrine]
inactive: [1] 0 | [2] 0 | [3] 0 | [4] 0 | [5] 0 | [6] 0 | [7] 0 | [8] 0 | [9] 0 | [10] 0 | [11] 0 | [12] 0 | [13] 0 | [14] 0 | [15] 0

CC[N+](CC)(CC)CCOc1cccc(OCC[N+](CC)(CC)CC)c1OCC[N+](CC)(CC)CC [gallamine-triethiodide]
inactive: [1] 0 | [2] 0 | [3] 0 | [4] 0 | [5] 0 | [6] 0 | [7] 0 | [8] 0 | [9] 0 | [10] 0 | [11] 0 | [12] 0 | [13] 0 | [14] 0 | [15] 0

CC[C@H](C)C(=O)O[C@H]1C[C@H](O)C=C2C=C[C@H](C)[C@H](CC[C@@H](O)C[C@@H](O)CC(=O)O)[C@H]21 [pravastatin]
inactive: [1] 0 | [2] 0 | [3] 0 | [4] 0 | [5] 0 | [6] 0 | [7] 0 | [8] 0 | [9] 0 | [10] 0 | [11] 0 | [12] 0 | [13] 0 | [14] 0 | [15] 0

O=C1NCCCC1C(=O)NCCc1c[nH]c2ccc(O)cc12 (stereo not given)
inactive: [1] 0 | [2] 0 | [3] 0 | [4] 0 | [5] 0 | [6] 0 | [7] 0 | [8] 0 | [9] 0 | [10] 0 | [11] 0 | [12] 0 | [13] 0 | [14] 0 | [15] 0

NC(=O)c1cccnc1 [Nicotinamide]
inactive: [1] 0 | [2] 0 | [3] 0 | [4] 0 | [5] 0 | [6] 0 | [7] 0 | [8] 0 | [9] 0 | [10] 0 | [11] 0 | [12] 0 | [13] 0 | [14] 0 | [15] 0

COc1ccc2cc(CCC(C)=O)ccc2c1 [nabumetone]
inactive: [1] 0 | [2] 0 | [3] 0 | [4] 0 | [5] 0 | [6] 0 | [7] 0 | [8] 0 | [9] 0 | [10] 0 | [11] 0 | [12] 0 | [13] 0 | [14] 0 | [15] 0

CC(C)Cn1c(=O)n(C)c(=O)c2[nH]cnc21
inactive: [1] 0 | [2] 0 | [3] 0 | [4] 0 | [5] 0 | [6] 0 | [7] 0 | [8] 0 | [9] 0 | [10] 0 | [11] 0 | [12] 0 | [13] 0 | [14] 0 | [15] 0
